CYP2C9 act – increases human cytochrome P450 2C9 activity. P11712. actives 1.4% (n = 96,000). recombinant CYP2C9, luciferin-H conversion, luminescence; stronger effect = higher value; factor 1 = untreated enzyme, 0 = blocked. activation factor at 5 µM;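 active means activation factor of 2 or more for CYP2C9 at a 5 µM dose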;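 further: 0 = sulfaphenazole-blocked wells and 1 = vehicle-only wells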
CYP2C19 activ – activators of human cytochrome P450 2C19 | activation factor at 5 µM | recombinant CYP2C19, luciferin-H EGE luminescence; stronger effect = higher value; 0 = fully inhibited enzyme, 1 = untreated enzyme | P33261 | 96,000 tested, under 10 active;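 active means activation factor of at least 2 at 5 µM in the primary screen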;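 further: 0 = wells with 2.5 mM tranylcypromine and 1 = vehicle-only wells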
Target sequence (P33261 whole entry, looked up): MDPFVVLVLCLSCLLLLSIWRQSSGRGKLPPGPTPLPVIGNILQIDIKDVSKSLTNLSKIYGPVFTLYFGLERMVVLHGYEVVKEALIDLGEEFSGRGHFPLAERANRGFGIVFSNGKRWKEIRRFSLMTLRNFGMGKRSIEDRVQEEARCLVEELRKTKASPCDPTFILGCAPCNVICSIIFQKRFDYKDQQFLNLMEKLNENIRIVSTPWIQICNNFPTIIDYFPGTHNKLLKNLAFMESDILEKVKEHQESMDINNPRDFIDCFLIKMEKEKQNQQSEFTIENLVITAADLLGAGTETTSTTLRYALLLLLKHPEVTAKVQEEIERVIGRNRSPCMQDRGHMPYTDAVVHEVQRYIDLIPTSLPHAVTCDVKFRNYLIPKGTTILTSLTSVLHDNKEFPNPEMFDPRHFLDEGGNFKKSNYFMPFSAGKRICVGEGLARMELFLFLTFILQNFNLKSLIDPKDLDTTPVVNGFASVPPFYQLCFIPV
Cav32 inh – blocks human Cav3.2 T-type calcium channel; O95180; B-score at 10 µM; Cav3.2-expressing cells, Fluo-4 calcium fluorescence FDSS; stronger effect = lower value; actives 4% (n = 100,000); AID 449739;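 active means single-dose well whose peak fluorescence ratio is a statistical outlier from its plate by either plate-standardised score or position-corrected B-score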
CYP2C9 inhib – human CYP2C9 inhibition. CYP2C9 Supersomes, luciferin-H conversion, luminescence. inhibition, % at 5 µM. actives 20% (n = 96,000). AID 777;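 active means blocking of liver enzyme CYP2C9 beyond about 50% at 5 µM, limit read from the data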
CYP2C19 inh – blocks human cytochrome P450 2C19; CYP2C19 Supersomes, luciferin-H EGE luminescence, 30 min; inhibition, % at 5 µM; actives 21% (n = 96,000); AID 778;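 active means CYP2C19 inhibition above a set limit at 5 µM in the primary screen, cut at about 50% in these data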;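 further: plate controls were negative control wells for no effect and 2.5 mM tranylcypromine positive control for full effect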
* = called active by the depositor. A selection: hits, their analogues and other compounds. The true share with any hit is near 27%.

`O=C(NCCCn1ccnc1)Nc1ccc(Cl)cc1` gave CYP2C9 act 0, CYP2C19 activ 0, Cav32 inh 0.74, CYP2C9 inhib 98* and CYP2C19 inh 97*.
`Cc1ccc(S(=O)(=O)NC(=NC(C)C(=O)O)c2ccccc2)cc1` (configuration not stated) gave CYP2C9 act 1, CYP2C19 activ 1, Cav32 inh -0.81, CYP2C9 inhib -4 and CYP2C19 inh 0.
COc1cccc(/C=N/NC(=O)CC(=O)NCCc2ccc(OC)c(OC)c2)c1 was read as CYP2C9 act 1.3, CYP2C19 activ 0.7, Cav32 inh -0.073, CYP2C9 inhib -32 and CYP2C19 inh 31.
CCCCn1c(SCc2cc(=O)[nH]c3ccccc23)nc2c1c(=O)n(C)c(=O)n2C was read as CYP2C9 act 0.8, CYP2C19 activ 0.9, Cav32 inh 1, CYP2C9 inhib 16 and CYP2C19 inh 14.
For CNc1nc(SCc2ccccc2)nc(N2CCOCC2)n1 the results were CYP2C9 act 0.5, CYP2C19 activ 0.3, Cav32 inh -1.1, CYP2C9 inhib 47 and CYP2C19 inh 69*.
Screening CCOC(=O)C1CSC(CC(=O)Nc2ccc(Cl)c(Cl)c2)C(=O)N1 (configuration not stated) returned CYP2C9 act 1.4, CYP2C19 activ 0.8, Cav32 inh -2.4, CYP2C9 inhib -37 and CYP2C19 inh 18.
`CCn1c(C)c(CCC(=O)O)c(=O)n2nc(-c3ccccc3OC)cc12` gave CYP2C9 act 0.7, CYP2C19 activ 0.9, Cav32 inh 1, CYP2C9 inhib 31 and CYP2C19 inh 9.
`COc1ccc(CN(CCN2CCOCC2)C(=O)c2c(F)cccc2F)cc1OC` gave CYP2C9 act 0.6, CYP2C19 activ 0.5, Cav32 inh 0.54, CYP2C9 inhib 37 and CYP2C19 inh 52*.
For CC1=CC(C)(C)Nc2cc(C)c(C)cc21 the results were CYP2C9 act 0.8, CYP2C19 activ 0.1, CYP2C9 inhib 19 and CYP2C19 inh 92*.
For CS(=O)(=O)N(CC(=O)O)c1ccc2c(c1)OCO2 the results were CYP2C9 act 1.2, CYP2C19 activ 0.9, CYP2C9 inhib -17 and CYP2C19 inh 15.
For CSc1cc(-c2ccc(Cl)cc2)c(C(=O)N2CCCC2)s1 the results were CYP2C9 act 0.8, CYP2C19 activ 0.9, Cav32 inh -4.4*, CYP2C9 inhib 16 and CYP2C19 inh 10.
`O=C(CN1CCN(Cc2ccccc2)CC1)NC(=O)NCc1ccco1` gave CYP2C9 act 1, CYP2C19 activ 1, Cav32 inh 0.41, CYP2C9 inhib -4 and CYP2C19 inh 3.
For O=S(=O)(c1ccccc1)c1cnn2c(C(F)(F)F)cc(-c3ccccc3)nc12 the results were CYP2C9 act 0.9, CYP2C19 activ 1, Cav32 inh -0.015, CYP2C9 inhib 13 and CYP2C19 inh -4.
For CCOC(=O)C1=C(c2ccccc2)OC(N)=C(C#N)C1C(C)C (configuration not stated) the results were CYP2C9 act 0.9, CYP2C19 activ 0.7, Cav32 inh -1.1, CYP2C9 inhib 10 and CYP2C19 inh 32.
For CCC1=Nc2cc(C(=O)NCCCOC(C)C)ccc2Sc2ccccc21 the results were CYP2C9 act 0.4, CYP2C19 activ 0.3, Cav32 inh -4.4, CYP2C9 inhib 60* and CYP2C19 inh 72*.
For COc1ccc(OC)c(S(=O)(=O)Nc2ccccc2C(=O)O)c1 the results were CYP2C9 act 1, CYP2C19 activ 1.1, Cav32 inh 0.96, CYP2C9 inhib 3 and CYP2C19 inh -13.
For Cc1cc(C)nc(NCC(O)COc2ccccc2C)n1 (configuration not stated) the results were CYP2C9 act 0.9, CYP2C19 activ 0.1, Cav32 inh -1.1, CYP2C9 inhib 9 and CYP2C19 inh 87*.
Screening CCn1c(SCC(=O)NCc2ccccc2)nnc1-c1c[nH]c2ccccc12 returned CYP2C9 act 0.2, CYP2C19 activ 0.2, Cav32 inh 0.39, CYP2C9 inhib 81* and CYP2C19 inh 77*.
For CN(CC(=O)N1CCN(c2ccccc2)CC1)S(=O)(=O)c1cnc[nH]1 the results were CYP2C9 act 0, CYP2C19 activ 0.1, Cav32 inh 0.5, CYP2C9 inhib 100* and CYP2C19 inh 92*.
For O=[N+]([O-])c1ccccc1NCCNc1ncc(C(F)(F)F)cc1Cl the results were CYP2C9 act 1, CYP2C19 activ 1.1, Cav32 inh 0.16, CYP2C9 inhib 0 and CYP2C19 inh -9.
Screening O=S(=O)(c1ccc(Cl)c(C(F)(F)F)c1)N1CCN(CC(O)COCC2CCCO2)CC1 (configuration not stated) returned CYP2C9 act 2*, CYP2C19 activ 0.6, Cav32 inh -2.3, CYP2C9 inhib -100 and CYP2C19 inh 36.
